# Data published in PubChem BioAssay AID463173 (ICCB-Longwood Screening Facility, Harvard Medical School, 2010).
# Among all 52,000 compounds or so, about 4,300 (8.3%) were called active. Many of the other results were omitted from the sample, so actives are more common in it than they were. A number with no mark means an inactive call. No stated cut-off is given here; in the data, active means survival mostly below about 52% (no sharp cut-off); inactive means mostly above about 56%.
# System: DeltatarO mutant
# Experiment: S. aureus survival, RN4220 and DeltatarO strains – OD600, teichoic acid synthesis inhibitors, primary screen (AID 463173)
# Settings: S. aureus RN4220 wild type/DeltatarO growth, OD600, 18 h, active compounds read low, screened at 18.75 µg/mL (by protocol)
row,Compound,survival
1,COC(=O)c1ccc(C(=O)OC)c(NC(C)=O)c1,73%
2,CCOC(=O)c1c(-c2ccc(OC)cc2)oc2ccc(OCc3ccc(C(=O)OC)cc3)cc12,48%
3,CCn1nc(C)c2c(-c3ccccc3)cc(=O)n(C(C)C(=O)NCCC(C)C)c21 (stereo not drawn),99%
4,CC(C)CCNC(=O)c1nn(C)c2c1CSc1ccccc1-2,70%
5,CCOc1ccccc1NC(=O)CN1C(=O)C(=O)c2ccccc21,94%
6,COc1ccc(C(=O)Nc2ccc(-c3nnc4n3CCCCC4)cc2)cc1,0% (active)
7,Cc1ccccc1Nc1sc(C(=O)c2ccccc2)c(N)c1C(=O)NCc1ccc(Cl)cc1,100%
8,CCCCn1cnc2cc(NCc3ccc(OCC)cc3)ccc21,11% (active)
9,COC(=O)C1C(=O)C2=C(CC1C)Nc1ccccc1NC2c1cc(F)ccc1F (stereo not drawn),82%
10,CCc1cccc(NC(=O)CSc2ncc3c(n2)-c2ccc(Cl)cc2N(Cc2ccccc2)S3(=O)=O)c1,92%
11,CC1Cc2cc(S(=O)(=O)CCC(=O)NCc3ccccc3Cl)ccc2N1C(=O)C1CC1 (stereo not drawn),89%
12,Cc1cccn2c(=O)cc(CSc3nnc(NC(=O)COc4ccc(F)cc4)s3)nc12,-2% (active)
13,COc1ccc(NC(=O)Cn2c(=O)n(-c3ccc(CC(=O)NCC4CCCO4)cc3)c(=O)c3ccccc32)c(OC)c1 (stereo not drawn),102%
14,Cc1ccc(CN(C(=O)COc2ccc(Br)cc2)c2ccccn2)o1,62%
15,CCc1ccc(C2CC(=O)N(c3cccc(C(F)(F)F)c3)C3=C2C(=O)OC3)cc1 (stereo not drawn),57% (active)
16,Cc1ccc(NC2(c3ccccc3)C(=O)c3ccccc3C2=O)cc1F,58% (active)
17,COc1ccc(S(=O)(=O)N2CCC(C(=O)Nc3ccc(Oc4ccccc4)cc3)CC2)cc1,72%
18,CCCCCn1c(CCCNC(=O)c2cccc(C)c2)nc2ccccc21,51%
19,CCc1ccc(-c2nc(CN3CCC(C(=O)NCCc4ccc(C)cc4)CC3)c(C)o2)cc1,95%
20,Cc1ccc(NC(=O)Cc2ccc(-n3c(C)nc4cccnc43)cc2)c(Cl)c1,107%
21,CCOC(=O)N1CCC(NC(=O)c2ccc3c(c2)N(Cc2ccccc2C)C(=O)c2ccccc2S3=O)CC1 (stereo not drawn),53%
22,CCN(c1ccccc1)S(=O)(=O)c1nnc(NC(=O)COc2ccccc2F)s1,31% (active)
23,COCCNC(=O)Cn1c(=O)n(-c2ccc(C)c(C)c2)c(=O)c2c3c(sc21)CCCCC3,86%
24,Cc1cc(Oc2nc3ccccn3c(=O)c2/C=C(\C#N)c2nc3ccccc3s2)ccc1Cl,63%

row,Compound,survival
1,CC(C)c1ccc(NC(=O)C2CCCN2S(=O)(=O)c2ccc3nc(-c4ccccc4)[nH]c3c2)cc1 (stereo not drawn),44%
2,CCN(Cc1ccccc1)C(=O)c1cc2c(s1)-c1c(C)cccc1OC2,55% (active)
3,Cn1c(=O)c2c(-c3ccc(Cl)cc3)n(Cc3ccccc3)cc2n(C)c1=O,40% (active)
4,O=C(c1ccc2c(c1)N(Cc1ccc(Cl)cc1)C(=O)c1ccccc1S2(=O)=O)N1CCCCCC1,64%
5,Cc1cc(-c2ccc(C)c(S(=O)(=O)NCCc3ccc(S(N)(=O)=O)cc3)c2)on1,92%
6,Cc1ccc2c(c1)c(=O)c(C(=O)c1ccc3c(c1)OCO3)cn2Cc1cccc(F)c1,66%
7,Cc1ccccc1Cn1c(C(=O)O)c(CNCc2cccc(F)c2)c2ccccc21,52% (active)
8,CCS(=O)(=O)c1ncc(Cl)c(C(=O)Nc2ccc(S(=O)(=O)N(C)c3ccccc3)cc2)n1,0% (active)
9,COC(=O)c1c(NC(=O)Cc2cccs2)sc2c1CCCC2,119%
10,O=C(NCCc1nc2ccccc2n1Cc1ccc(Cl)cc1)c1ccccc1,72%
11,Cc1c(NS(=O)(=O)c2cccc(C(=O)O)c2)c(=O)n(-c2ccccc2)n1C,67%
12,O=C(NCCc1ccccc1)c1ccc2c(c1)N(Cc1c(F)cccc1Cl)C(=O)CS2,54%
13,CCc1cccc(C)c1Nc1c(-c2cccc(O)c2)nc2nc(C)cc(C)n12,66%
14,CCc1ccc(S(=O)(=O)c2nnn3c2nc(NCc2cccc(OC)c2)c2cc(Cl)ccc23)cc1,105%
15,COc1ccc(C(=O)Nc2nnc(S(=O)(=O)N(CC(C)C)c3ccccc3)s2)cc1,51%
16,CC(=O)NNc1ncnc2c1cnn2-c1ccccc1,46% (active)
17,Cc1nc(SCC(=O)Nc2ccccc2Cl)cc(-c2ccccc2)n1,56% (active)
18,O=C(O)c1cccc(N=NN2CCOCC2)c1,80%
19,CN(c1ccc(C(=O)NCC2CCCO2)cc1)S(C)(=O)=O (stereo not drawn),74%
20,Cc1oc2ncn(CC(C)C)c(=O)c2c1C(=O)Nc1ccc(Cl)cn1,86%
21,Cc1ccc(NC(=O)CN2C=NS(=O)(=O)c3ccccc32)cc1,76%
22,COc1ccccc1N1CCN(C(=O)Cn2ncc3ccsc3c2=O)CC1,114%
23,Cc1cc(C)cc(OC(=O)c2cc(-c3ccc(Cl)cc3)on2)c1,94%
24,Clc1ccc(NCCC2=CCCCC2)nn1,84%

row,Compound,survival
1,CC1=C(c2ccc(C(C)C)cc2)S(=O)(=O)NC1=NCc1ccccc1C,77%
2,O=C(Cn1c(=O)c2cccn2c2ccc(F)cc21)N1CCN(c2ccccc2F)CC1,56%
3,CCOc1ccccc1Nc1sc(C(=O)c2ccccc2)c(N)c1S(=O)(=O)c1ccc(C)cc1,92%
4,Brc1cccc(-c2nnn3c2nc(NC2CCCCC2)c2ccccc23)c1,64%
5,COCCNC(=O)c1ccc(-c2nc(CS(=O)(=O)c3ccccc3)c(C)o2)cc1,119%
6,Cn1cc(C(=O)N2CCN(c3cccc(Cl)c3)CC2)c(=O)c2cc(S(=O)(=O)N3CCCC3)ccc21,128%
7,Oc1ccc(N=Cc2ccccc2O)cc1,109%
8,O=C1C2C3C=CC(C3)C2C(=O)N1c1ccc(Cl)cc1 (stereo not drawn),70%
9,CCOc1ccc(-c2cc(C(=O)NCc3ccccc3)c3c(-c4ccc(CC)cc4)[nH]nc3n2)cc1,47% (active)
10,Nc1ccc(-c2ccc(N)cc2C(F)(F)F)c(C(F)(F)F)c1,91%
11,C=CCSc1nc2sc3c(c2c(=O)n1CC=C)CCCC3,98%
12,CCOc1ccc(CNC(=O)Cn2nc(C)n3cccc3c2=O)cc1,101%
13,CCCN1C(=O)c2oc3cc(C)cc(C)c3c(=O)c2C1c1ccc(F)cc1 (stereo not drawn),49% (active)
14,Cc1cc2c(cc1NC(=O)c1ccc(C(C)(C)C)cc1)n(C)c(=O)c(=O)n2C,84%
15,CCOc1ccc(NC(=O)NC(C)c2c(-n3cccc3)sc3c2CCN(CC)C3)cc1 (stereo not drawn),96%
16,Cc1cccc(C(c2sc3nc(-c4ccco4)nn3c2O)N2CCN(Cc3ccccc3)CC2)c1 (stereo not drawn),94%
17,COc1ccc(CC(=O)NC2CCN(CC(=O)c3ccc(F)cc3)CC2)cc1OC,108%
18,O=C(CSc1nc2c([nH]c3ccccc32)c(=O)n1-c1ccccc1)N1CCCC1,84%
19,Cc1ccc(C2CCN(C(=O)c3cnn(-c4ccc(C)c(C)c4)c3C3CCN(C(=O)OC(C)(C)C)CC3)C2)cc1 (stereo not drawn),90%
20,CCOC(=O)c1ccccc1NC(=O)c1sc2nc3n(c(=O)c2c1C)CCCC3,103%
21,O=C(CS(=O)(=O)c1nc(-c2ccc(Cl)cc2)cn1-c1ccccc1)Nc1cccc(Cl)c1,68%
22,Cc1cccc(NC(=O)c2cc3c([nH]c2=O)CC(c2ccccc2)CC3=O)c1 (stereo not drawn),20% (active)
23,O=C(Cn1c(=O)n(-c2cccc(Cl)c2)c(=O)c2sc3ccccc3c21)NC1CCCCC1,127%
24,Cc1cccc(N2C(=O)C(CC(=O)Nc3ccc(F)cc3)N(C3CCCC3)C2=O)c1 (stereo not drawn),130%

row,Compound,survival
1,CCOc1ccc(-c2cnc(NCc3cccc(Cl)c3)n2C)cc1,30% (active)
2,Cc1ccccc1Cn1c(CCCNC(=O)C2CCCCC2)nc2ccccc21,90%
3,Cc1ccc(NC(c2nnc(-c3ccccc3)o2)c2ccccc2F)c(Cl)c1 (stereo not drawn),85%
4,CC(=O)Nc1ccc(NC(=O)Cn2c(=O)ccc3cc(S(=O)(=O)N4CCC(C)CC4)ccc32)cc1,84%
5,CCCOc1ccc(CNC(=O)c2cc3oc4ccccc4c3n2C)cc1,73%
6,Cc1ccc(CNC(=O)NC2COc3ccccc3C2)cc1 (stereo not drawn),107%
7,Cc1cc2oc3c(c(=O)c2cc1C)C1(C(=O)N(C)c2ccccc21)N(CCO)C3=O (stereo not drawn),55%
8,CCc1ccc(NC(=O)Cn2c(=O)n(Cc3ccc(C)cc3)c(=O)c3cccnc32)cc1,88%
9,CCOC(=O)c1cnc(SC2CCc3ccccc3C2=O)nc1N (stereo not drawn),79%
10,CCOC(=O)c1ccc(N2CCN(c3cccc(Cl)c3)CC2)c(NC(=O)Nc2ccc(Cl)cc2)c1,92%
11,CC(=O)N1CCN(C2=NC(=O)C(=C3CCCCC3)S2)CC1,75%
12,O=C(CCS(=O)(=O)c1nc(-c2ccc3c(c2)OCO3)cc(C(F)(F)F)n1)Nc1ccc(Br)cc1,94%
13,Cc1cccc(C)c1OCc1cc(=O)n2c(-c3ccccc3)csc2n1,19% (active)
14,COc1cccc2cc(-c3nc(Nc4cccc(C)c4)sc3C)c(=O)oc12,98%
15,CC1CCN(S(=O)(=O)c2nnc(NC(=O)c3ccc(C(C)C)cc3)s2)CC1,62%
16,CCc1ccccc1NC(=O)C(Cc1cccc(OC)c1)c1nn[nH]n1 (stereo not drawn),54%
17,COc1cc(Cl)ccc1OC(=O)c1cn(-c2ccccc2OC)c(=O)c2ccccc12,58%
18,Nc1ncnc2nc(SCC(=O)O)[nH]c12,86%
19,Cc1nn2c(=O)cc(COC(=O)COc3ccc(F)cc3)nc2s1,94%
20,CCOC(=O)c1ccc(N2C(=O)Cc3cc(OCC)c(OCC)cc3C2c2ccccc2)cc1 (stereo not drawn),117%
21,CC(=O)N1CCc2cc(CNS(=O)(=O)c3ccc(Br)s3)ccc21,73%
